Pf growth 96h – Primary qHTS for delayed death inhibitors of the malarial parasite plastid, 96 hour incubation; Potency, µM (series often up to 28.7 µM), without a hit: top-dose activity change, negative = inhibition, actives largely listed as inhibitors; 320,000 compounds, 6.9% hits; P. falciparum luciferase reporter growth, 96 h; further: potency means the concentration at half of the fitted maximal effect; on the % scale 0 is the no-effect control and ±100 the full control effect
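Readout is luminescence from an integrated firefly luciferase in P. falciparum. Red cells, 2% hematocrit and 0.05% parasitemia final, were cultured with compound through two parasite generations (96 hours) at 37 C, 5% CO2.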
Shiga inhibitor – A qHTS for Small Molecule Inhibitors of Shiga Toxin; inhibition, % at 38.7 µM; 290,000 compounds, 9.2% hits; Vero cells, Shiga toxin protein synthesis inhibition reporter; in the data active means inhibition mostly above about 28%, no sharp cut-off; inactive means mostly below about 43%; further: 0% is about no effect
CHX counter – Cycloheximide Counterscreen for Small Molecule Inhibitors of Shiga Toxin. cell reporter, cycloheximide protein synthesis inhibition counterscreen. AID 2314, 2010. 300,000 compounds, 12% hits. max response, %; in the data active means max response mostly above about 13%, no sharp cut-off; inactive means mostly below about 14%; further: read at 38.3 µM for the half of the compounds with a filed dose; 0% is about no effect
Pf growth 48h – Primary qHTS for delayed death inhibitors of the malarial parasite plastid, 48 hour incubation. P. falciparum luciferase growth in erythrocytes, 48 h. Potency, µM (series often up to 28.7 µM), for inactives: at the highest dose activity change, negative = inhibition, usual class: inhibitors. 310,000 compounds, 5.9% hits. AID 504832, 2011; further: potency means the concentration at half of the fitted maximal effect; on the % scale 0 is the no-effect control and ±100 the full control effect
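Growth was read as firefly luciferase luminescence after a 48 h, 37 C, 5% CO2 exposure of compounds to reporter-bearing P. falciparum cultures (0.1% parasitemia, 2% hematocrit final) in Albumax-supplemented RPMI 1640.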
HCMV antiviral – qHTS Assay for inhibitors of the human cytomegalovirus (HCMV); HFF cells, HCMV-luciferase reporter, 72 h; stronger effect = lower value; activity change, negative = inhibition, % at 57.5 µM; 410,000 compounds, 4.5% hits; AID 1259415, 2018; in the data active means activity change below about -60%; inconclusive means no clear call, values can overlap the other calls; inactive means above about -39%; further: on the % scale 0 is the no-effect control and ±100 the full control effect
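Inhibition of viral replication was scored as loss of reporter luminescence in HFFs infected with HCMV-luciferase (MOI 1 PFU/cell) for 72 h; compounds tested at 2 doses, normalized to buffer and Salinomycin controls.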
* hit, by the source's call; ? = inconclusive; nt = not tested or not shown; + = active, no number; ! = not active in a repeat. The list is not random: actives were taken first. Their share in the collection is about 20%. Unless noted, the call rests on the fitted dose curve; in most records, active means well fitted inhibition curve with a large enough effect; inconclusive means small, poorly fitted or top-dose-only effect, or another doubt; inactive means no such curve, though single readings can be large or run the other way.

SMILES | Pf growth 96h | Shiga inhibitor | CHX counter | Pf growth 48h | HCMV antiviral
COc1ccc(C(=O)Nc2ccc3ccccc3c2)c(OC)c1 | ? | 85.7* | 30.1* | 105.1% | 92.7
CNCc1nc2ccccc2[nH]1 | ? | 6.7 | 0.4 | 20.3% | 42.0
COC(=O)c1ccc(N=NNc2cccc(Br)c2)cc1 | ? | 74.3* | 63.4* | 244.2% | 117.9
CC(C)(C)C(=O)Nc1nc2c(s1)CN(Cc1ccccc1)CC2 | ? | 67.2* | 44.1* | ? | 68.2
O=C(Nc1ccc2nc(-c3cccs3)[nH]c2c1)c1ccco1 | nt | 59.7* | 27.5* | 44.4% | ?
Cc1ccccc1OCC(=O)N/N=C/c1cccc(Oc2ccc([N+](=O)[O-])cc2[N+](=O)[O-])c1 | 1.31µM* | -3.1 | -1.0 | -22.5% | ?
CC(C)(C)n1nnnc1C(c1ccc(Cl)cc1)N(Cc1cccnc1)Cc1ccco1 (centres undefined) | 23.7% | 14.7 | -3.8 | ? | -21.6
O=C(NCCc1ccc(Cl)cc1)c1ccc(CS(=O)Cc2cccc(Cl)c2)o1 (centres undefined) | nt | nt | nt | nt | -64.1*
C/C(=N\NC(=O)c1ccc(Cl)cc1)c1cccc(NC(=O)C(C)C)c1 | 74.8% | 23.7 | 16.7* | 4.9% | 17.1
CCC1CCc2sc(C(=O)NCC3CCCO3)cc2C1 (centres undefined) | 370.7% | nt | nt | 223.6% | 52.4
CCCCN(Cc1nc2ccccc2c(=O)[nH]1)C(=O)c1nn(C)c(=O)c2ccccc12 | ? | nt | nt | -10.8% | -20.5
NC(=O)C1CCN(c2oc(-c3ccc(F)cc3)nc2S(=O)(=O)c2ccccc2)CC1 | ? | nt | nt | 10.4µM* | 39.5
O=c1[nH]c(SCc2c(F)cccc2Cl)nc2c1CCCC2 | nt | nt | nt | nt | -8.9
COC(=O)Nc1ccc(S(=O)(=O)N2CCCCC2C(=O)NCc2ccco2)cc1 (centres undefined) | -25.3% | 3.4 | -4.0 | nt | -7.0
Cc1cc(C(=O)COC(=O)c2ccccc2Br)c(C)n1CC1CCCO1 (centres undefined) | 183.1% | 1.8 | 16.0 | 61.6% | nt
O=C(/C=C/c1ccc(F)cc1)Nc1nc2n(n1)C(c1ccc(Cl)cc1)C=C(c1ccccc1)N2 (centres undefined) | nt | nt | nt | nt | -19.1
Cc1ccc(-c2cc(C(F)F)nc(NCc3cccnc3)n2)cc1 | 16.7% | 2.9 | -0.9 | 13.1µM* | 37.7
NC(=O)C1CC(=O)N(c2ccc(OCc3ccc([N+](=O)[O-])cc3)cc2)C1 (centres undefined) | 52.8% | nt | 26.1* | 90.8% | 64.5
COc1cccc(C(=O)Nc2cccc(NC(C)=O)c2)c1 | ? | 29.4 | 11.4 | 30.6% | 95.6
CCOC(=O)C(C)Sc1nc(=O)n2cccc(C)c2n1 (centres undefined) | 2.2% | -1.5 | 7.8 | 0.8% | ?
COC(=O)c1ccc2c(c1)SC1=C(CCCC1=O)N2 | ? | + | 21.0* | ? | 124.6
O=C1NC(=NCc2ccccc2)S/C1=C/c1ccc(O)cc1 | ? | 16.1 | 13.1* | ? | -62.3*
O=C(Nc1nc2c(s1)CN(Cc1ccccc1)CC2)c1c(F)cccc1F | -81.6% | 41.9* | 30.5* | 0.7% | 34.9
CCOC(=O)C1(Cc2ccc(Cl)cc2)CCN(C(=O)c2cscn2)CC1 | ? | -4.1 | 0.2 | 1.8% | -14.9
CN(C(=O)c1ccco1)c1nc(-c2ccc(Cl)cc2)cs1 | 6.57µM* | 22.5 | 25.3* | 119.0% | 5.6
SMILES | Pf growth 96h | Shiga inhibitor | CHX counter | Pf growth 48h | HCMV antiviral
COc1ccc(S(=O)(=O)N2CCCCCC2)cc1C(=O)NCCOc1ccc(C)cc1 | ? | nt | nt | ? | -29.1
COC(=O)c1ccc2nc(-c3cccc(Cl)c3)c(Cc3ccccc3)n2c1 | nt | nt | nt | nt | 37.1
COC(=O)[C@]1(Cc2ccccc2)N[C@H](c2ccc(-c3cccc(Cl)c3)c(OC)c2)[C@@H]2C(=O)N(C)C(=O)[C@@H]21 | nt | nt | nt | nt | 10.8
O=C(NCc1cccc(F)c1)c1ccc(N2C(=O)Cn3c(cc4sccc43)C2=O)cc1 | 53.1% | -6.9 | -1.2 | -8.9% | -14.7
O=C(Cc1cccs1)N/N=C/c1ccccn1 | 9.6% | 39.1* | 27.1* | 12.9% | 15.3
Nc1c(-c2nn[nH]n2)cnn1-c1cc(Cl)cc(Cl)c1 | 25.8% | 0.7 | -2.8 | 12.6% | 12.8
COc1ccc(OC)c(Cc2nnc(CCC(=O)N3CCCCC3)o2)c1 | ? | 73.0* | 22.5* | 10.5% | -15.4
COc1ccc(-c2cc(C(=O)OC(C)C(=O)c3ccccc3)c3cccc(Cl)c3n2)cc1 (centres undefined) | nt | nt | nt | nt | 6.3
O=C(CNC(=O)c1ccccc1)N/N=C/C=C/c1ccccc1 | 121.1% | -6.3 | -1.5 | 21.6% | -18.9
COc1ccc(C(=O)NN2CC(O)=C(c3nc4ccccc4n3C)C2=N)cc1OC | 31.5% | -17.6 | -2.8 | 24.5% | -19.5
CC1Oc2ccccc2OC1C(=O)Nc1nccs1 (centres undefined) | 5.1% | 25.4 | 18.3* | 4.4% | 119.6
CN(C)/C=C1\SC(=S)N(N2C(=O)C3C4C=CC(C4)C3C2=O)C1=O (centres undefined) | 12.0% | -6.2 | 2.1 | -20.1% | -9.4
COc1cccc(CN(C(=O)c2ccc(C(C)(C)C)cc2)C2CCS(=O)(=O)C2)c1 (centres undefined) | nt | nt | nt | nt | 14.9
C=C(C(=O)c1ccccc1)C(C)C(=C)C(=O)c1ccccc1 | 10.4µM* | 17.0 | 37.9* | ? | -99.9*
COc1cc(C(C)=O)ccc1OCC(=O)c1cc(C)n(C2CC2)c1C | 11.7µM* | 8.6 | 13.8 | ? | 9.1
COc1cc(OC)c(C(=O)OCC(=O)NC2CCCC2)cc1OC | 25.4% | -11.4 | 12.0 | -6.9% | 3.4
CN1C(=O)C(Cc2c[nH]c3ccccc23)NC1=S (centres undefined) | nt | 47.3* | 30.0* | nt | nt
Cn1c(-c2cccc(C(F)(F)F)c2)cc2cnc(Nc3ccc(Oc4ccccc4)cc3)cc21 | nt | nt | nt | nt | -15.5
CNC(=O)Nc1ccc(C2SCCS2)cc1 | 42.8% | 27.1 | 17.3* | 53.4% | 65.4
COc1cc2c(cc1OC)C(c1ccccc1F)OC(=O)C2 (centres undefined) | 54.6% | -2.8 | -1.2 | 16.6% | 33.3
COc1ccc(C2/C=C\CN(S(=O)(=O)c3ccc(-c4ccccc4)cc3)CC(=O)N2Cc2ccc(F)cc2)cc1 (centres undefined) | 4.65µM* | 68.1*! | 36.5 | 11.7µM* | 1.2
OC(c1cccc(Cl)c1)c1ncc(-c2ccc(Oc3ccccc3)cc2)[nH]1 (centres undefined) | nt | nt | nt | nt | -15.3
CC1(C)CCC[C@]2(C)[C@H]3CC(=O)O[C@]3(C)CC[C@@H]12 | 39.8% | -16.9 | -2.0 | 14.7% | -14.2
O=C(Nc1ccc(Cl)cc1)OCc1ccccn1 | 207.6% | 77.9* | 28.5* | 195.2% | 55.9
O=C(CSc1nnc(-c2ccco2)o1)N1c2ccccc2CCc2ccccc21 | nt | 9.0 | 0.4 | ? | ?
COc1cccc(C(C)(O)c2nc(-c3cncnc3)cs2)c1 (centres undefined) | nt | nt | nt | nt | -20.4
Cc1nn(C)cc1C(=O)Nc1cc(Oc2ccc(Cl)cc2)cc([N+](=O)[O-])c1 | nt | -15.2 | -3.3 | ? | -15.0
CCn1c(=O)cc(OCC(=O)NCCCN2CCCC2=O)c2ccccc21 | ? | -8.9 | 4.0 | ? | 162.8
CCN1CCN(Cc2c(O)ccc3c(C)c(-c4ccccc4)c(=O)oc23)CC1 | nt | nt | nt | nt | -7.2
